Experiment [1] can be described thus: qHTS assay to identify small molecule antagonists of the thyroid receptor (TR) signaling pathway (AID 743065). Also: nearly all actives have a fitted effect of over 55% in size. Also: potency is read from the fitted curve at half-maximal effect. A digest of the protocol:
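GH3.TRE-Luc rat pituitary cells carrying two TR response elements driving luciferase were plated for 4 h, given compound plus 1 nM T3 (final), and incubated 23.5 h at 37 C. ONE-Glo luminescence measured reporter inhibition; CellTiter-Fluor fluorescence tracked cytotoxicity.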
A general note: qHTS replaces the single test concentration by a dilution series.

In experiment [2] the test system is thyroid hormone receptor (rat, GH3 cells). Briefly: qHTS assay to identify small molecule agonists of the thyroid receptor (TR) signaling pathway (AID 743066; calls by dose curve).
In experiment [3] the target is Estrogen receptor (Homo sapiens) (UniProt P03372). Put plainly: qHTS assay to identify small molecule agonists of the estrogen receptor alpha (ER-alpha) signaling pathway (AID 743075; calls by dose curve;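 also: HEK293 GripTite cells with ER-alpha and UAS-driven beta-lactamase reporter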; also: potency is read from the fitted curve at half-maximal effect).
Estrogen receptor (Homo sapiens), sequence (P03372 whole entry, looked up): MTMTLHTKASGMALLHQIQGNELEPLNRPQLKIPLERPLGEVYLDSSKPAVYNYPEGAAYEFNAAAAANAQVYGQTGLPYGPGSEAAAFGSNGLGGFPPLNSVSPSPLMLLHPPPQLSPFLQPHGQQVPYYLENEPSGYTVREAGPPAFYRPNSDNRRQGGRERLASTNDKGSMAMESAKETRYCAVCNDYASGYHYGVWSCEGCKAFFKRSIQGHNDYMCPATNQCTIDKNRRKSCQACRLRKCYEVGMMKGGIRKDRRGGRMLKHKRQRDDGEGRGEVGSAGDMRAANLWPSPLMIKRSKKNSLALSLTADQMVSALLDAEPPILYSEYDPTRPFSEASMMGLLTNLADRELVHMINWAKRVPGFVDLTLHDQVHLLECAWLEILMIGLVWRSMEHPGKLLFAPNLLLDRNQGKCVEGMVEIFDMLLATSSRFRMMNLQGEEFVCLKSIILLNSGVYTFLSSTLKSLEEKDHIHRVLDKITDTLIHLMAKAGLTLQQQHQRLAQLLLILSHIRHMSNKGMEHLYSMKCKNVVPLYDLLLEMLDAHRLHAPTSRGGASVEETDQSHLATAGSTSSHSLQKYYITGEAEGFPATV
Experiment [4] has the same target. Put plainly: qHTS assay to identify small molecule agonists of the estrogen receptor alpha (ER-alpha) signaling pathway using the BG1 cell line (AID 743079). Also: nearly all actives have a fitted effect of over 20% in size. Also: potency is read from the fitted curve at half-maximal effect.
Experiment [5] is described as follows: qHTS assay to identify small molecule antagonists of the estrogen receptor alpha (ER-alpha) signaling pathway using the BG1 cell line - cell viability counter screen (AID 743081).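 Also: compound given together with 17beta-estradiol as the ER stimulus; nearly all actives have a fitted effect of over 45% in size.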 Also: potency is read from the fitted curve at half-maximal effect.
The target of another experiment is Aromatase (Homo sapiens) (UniProt P11511). Put plainly: qHTS assay to identify aromatase inhibitors (AID 743083). Also: nearly all actives have a fitted effect of over 55% in size. Also: potency is read from the fitted curve at half-maximal effect.
Aromatase (Homo sapiens), sequence (P11511 whole entry, looked up): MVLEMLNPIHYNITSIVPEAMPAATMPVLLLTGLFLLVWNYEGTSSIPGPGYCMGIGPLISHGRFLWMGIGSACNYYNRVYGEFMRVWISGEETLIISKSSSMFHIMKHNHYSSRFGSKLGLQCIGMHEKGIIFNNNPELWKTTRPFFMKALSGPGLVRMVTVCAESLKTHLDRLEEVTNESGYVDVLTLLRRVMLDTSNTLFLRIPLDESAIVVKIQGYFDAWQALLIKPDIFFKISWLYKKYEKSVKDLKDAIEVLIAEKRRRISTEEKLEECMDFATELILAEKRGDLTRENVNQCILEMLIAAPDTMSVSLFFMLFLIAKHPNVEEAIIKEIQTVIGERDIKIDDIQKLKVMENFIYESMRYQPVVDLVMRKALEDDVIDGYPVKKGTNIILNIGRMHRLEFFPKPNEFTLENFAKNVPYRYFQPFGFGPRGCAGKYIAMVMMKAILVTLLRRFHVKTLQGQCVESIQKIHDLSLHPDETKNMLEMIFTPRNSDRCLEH
Experiment [6] deals with Estrogen receptor (Homo sapiens) (UniProt P03372). Put plainly: qHTS assay to identify small molecule antagonists of the estrogen receptor alpha (ER-alpha) signaling pathway (AID 743069; active = well fitted curve in the direction sought with a large enough effect in the signal ratio in the repeat runs, not every such curve was filed as active; inconclusive = weak or mixed curves, or effect the other way; inactive = no such curve, though single readings can be large or run the other way; the % refers to the signal ratio; also: potency is read from the fitted curve at half-maximal effect). A digest of the protocol: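 Estradiol-stimulated ER-alpha-UAS-bla HEK293 cells, 18 hr compound exposure at 37C. LiveBLAzer B/G substrate, 2 hr RT, fluorescence read.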
The nature of experiment [7]: qHTS assay to identify small molecule antagonists of the estrogen receptor alpha (ER-alpha) signaling pathway - cell viability counter screen (AID 743074; calls by dose curve;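 also: HEK293 cells carrying ER-alpha-UAS-bla reporter stimulated with 17beta-estradiol; nearly all actives have a fitted effect of over 45% in size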; also: potency is read from the fitted curve at half-maximal effect).
A short description of experiment [8]: qHTS assay to identify small molecule antagonists of the estrogen receptor alpha (ER-alpha) signaling pathway using the BG1 cell line (AID 743080; calls by dose curve;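 also: BG1 cells stimulated with 17beta-estradiol alongside compound; nearly all actives have a fitted effect of over 25% in size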; also: potency is read from the fitted curve at half-maximal effect). The procedure, abridged: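 Luminescence from a 4×ERE-luciferase reporter in BG1-Luc-4E2 cells served as read-out. Cells, pre-cultured 5 days in stripped-serum phenol-red-free medium, were exposed to compound with 17beta-estradiol co-stimulation for 21.5 h at 37 C.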

“And” between values parts separate entries of the source, which are not always exact repeats. Equal entries are not always repeated. Where a structure was tested more than once in an assay, its records may differ in their call. The source made the active and inactive calls. Unless noted, calls follow the shape of the dose curve; as a rule, active = well fitted curve in the direction sought with a large enough effect in the repeat runs; inconclusive = weak or mixed curves; inactive = no such curve, though single readings can be large; an effect the other way counts as inactive or inconclusive.

In the case of `S=c1nc[nH]c2nc[nH]c12`, the Potency entry (in experiment [1]; in experiment [3]; in experiment [4]; in experiment [5]; in the experiment with Aromatase (Homo sapiens)) was “inactive” in each case. In addition, the outcome in experiment [2] was inactive.
`NCCc1ccc(O)c(O)c1`: the Potency in experiment [1] was 48.7 µM (active); in [5] it was “inactive and 54.6 µM (active)”. Further, the result in [2] was inactive. Also, the Potency entry (in [6]; in experiment [7]; in experiment [3]; with Aromatase (Homo sapiens)) was “inactive” throughout.
Consider `Cc1cc(NS(=O)(=O)c2ccc(N)cc2)no1`, for which the Potency result in [1], in experiment [7] and in [5] was “inactive” in each case. Further, the compound was classed as inactive in experiment [2].
Take `CC(C)n1c(/C=C/[C@@H](O)C[C@@H](O)CC(=O)O)c(-c2ccc(F)cc2)c2ccccc21`: in experiment [1], the Potency was 13.3 µM (active) and 21.7 µM (active). Besides, in [2], the result was inactive. The Potency entry in experiment [7] and in [5] was “inactive” each time.
For `Nc1nc2ncc(CNc3ccc(C(=O)N[C@@H](CCC(=O)O)C(=O)O)cc3)nc2c(=O)[nH]1`, the Potency entry (in [7]; in [5]; with Aromatase (Homo sapiens)) was “inactive” each time.
Turning to `O=S(=O)(Oc1ccc(Cl)cc1Cl)c1ccccc1`, the Potency result (in [1]; in [6]; in experiment [7]; in [5]; with Aromatase (Homo sapiens)) was “inactive” in each case. Besides, in experiment [2], the result was inactive. In addition, the Potency in [3] was 7.9 µM [activator] (active) and 55 µM [activator] (active); in experiment [4], 19.7 µM (active) and 30.6 µM (active).
On to `CC1=CC[C@H]2C[C@@H]1C2(C)C`, for which the Potency entry in experiment [1], in experiment [6], in experiment [7], in experiment [3], in experiment [4] and in experiment [8] was “inactive” throughout. Moreover, the Potency entry (in [5]; with Aromatase (Homo sapiens)) was “inactive” throughout. In addition, in [2], the outcome was inactive.
With `CCCCNC(N)=O`, the Potency result (in experiment [1]; in experiment [7]; in experiment [5]; in the experiment with Aromatase (Homo sapiens)) was “inactive” in each case. Moreover, in experiment [2], the call was inactive.
On to `CCc1ccc(O)cc1`, for which the Potency entry (in [1]; in experiment [7]; in [5]; in the experiment with Aromatase (Homo sapiens)) was “inactive” throughout. Further, in experiment [2], the compound was called inactive.
With `CCCCC/C=C\C/C=C\CCCCCCCC(=O)OC`, in [2], the compound was called inactive. The Potency result in [6], in experiment [7], in experiment [3], in [4], in experiment [8] and in experiment [5] was “inactive” in each case. For the same compound, the Potency entry in the experiment with Aromatase (Homo sapiens) is “inactive”.
Consider `CS(=O)(=O)c1ccc([C@@H](O)[C@@H](CO)NC(=O)C(Cl)Cl)cc1`, for which the Potency result in experiment [1], in experiment [6], in experiment [7], in experiment [3], in [4] and in [8] was “inactive” in each case. In addition, the Potency result (in experiment [5]; with Aromatase (Homo sapiens)) was “inactive” each time. The compound was classed as inactive in [2].
Take `CC1(C)CC(N=C=O)CC(C)(CN=C=O)C1` (stereo not drawn): the Potency result in [1], in experiment [6], in [7], in [3], in experiment [4] and in experiment [8] was “inactive” throughout. Also, the Potency entry (in experiment [5]; with Aromatase (Homo sapiens)) was “inactive” throughout. For the same compound, in [2], the call was inactive.
As to `CC(=O)CCc1ccccc1`, the Potency entry (in experiment [1]; in experiment [7]; in experiment [5]; with Aromatase (Homo sapiens)) was “inactive” throughout. Further, the compound was classed as inactive in [2].
For the compound `CCCCC(CC)C(=O)OCCOCCOCCOC(=O)C(CC)CCCC` (stereo not drawn), the Potency result in experiment [1], in experiment [6], in [7], in experiment [3], in experiment [4] and in experiment [8] was “inactive” each time. The Potency entry (in experiment [5]; with Aromatase (Homo sapiens)) was “inactive” throughout. In addition, in [2], the call was inactive.
`CCOC(=O)C1OC1c1ccccc1` (stereo not drawn): the outcome in experiment [2] was inactive. Besides, the Potency entry (in experiment [7]; in experiment [5]; with Aromatase (Homo sapiens)) was “inactive” in each case.
In the case of `O=C1N=C(O)CN1/N=C/c1ccc(-c2ccc([N+](=O)[O-])cc2)o1`, the Potency was 27.3 µM (active) in experiment [1] and 48.6 µM (active) in experiment [5]. Also, the compound was classed as inactive in experiment [2]. Also, the Potency result (in [7]; with Aromatase (Homo sapiens)) was “inactive” throughout.
In the case of `CCCCC(CC)COC(C)=O` (stereo not drawn), the Potency entry (in experiment [1]; in [7]; in experiment [5]; with Aromatase (Homo sapiens)) was “inactive” in each case. Besides, the outcome in experiment [2] was inactive.
In the case of `CC(C)(N=C=O)c1cccc(C(C)(C)N=C=O)c1`, the Potency result (in experiment [1]; in experiment [7]; in [5]; in the experiment with Aromatase (Homo sapiens)) was “inactive” in each case. In experiment [2], the result was inactive.
`C=C(C)C(=O)OCCC[Si](OC)(OC)OC`: the Potency entry in experiment [1], in experiment [6], in experiment [7], in [3], in experiment [4] and in experiment [8] was “inactive” in each case. The Potency entry (in experiment [5]; with Aromatase (Homo sapiens)) was “inactive” each time. Besides, in experiment [2], the compound was classed as inactive.
With `CS(=O)(=O)Nc1ccc([N+](=O)[O-])cc1Oc1ccccc1`, the Potency entry (in experiment [1]; in experiment [7]; in experiment [5]; with Aromatase (Homo sapiens)) was “inactive” in each case. In [2], the call was inactive.
`C=C(C#N)C(=O)OCC`: the Potency entry (in [1]; in experiment [7]; in experiment [5]; in the experiment with Aromatase (Homo sapiens)) was “inactive” each time. Also, the call in experiment [2] was inactive.
Regarding `CNC[C@H](O)[C@@H](O)[C@H](O)[C@H](O)CO`, the Potency result in experiment [1], in experiment [7] and in experiment [5] was “inactive” each time. Also, the call in [2] was inactive.
Take `CC1CC(OC(=O)c2ccccc2O)CC(C)(C)C1` (stereo not drawn): in experiment [2], the compound was called inactive. Besides, the Potency entry (in experiment [7]; in [5]; with Aromatase (Homo sapiens)) was “inactive” each time.
For the compound `Cn1c([N+](=O)[O-])cnc1COC(N)=O`, the Potency entry in experiment [1], in experiment [6], in [7], in [3], in experiment [4] and in [8] was “inactive” in each case. Further, the Potency entry (in experiment [5]; in the experiment with Aromatase (Homo sapiens)) was “inactive” throughout. The compound was classed as inactive in experiment [2].
For `CN(C)c1ccc(C(=N)c2ccc(N(C)C)cc2)cc1`, the Potency in experiment [1] was 7.6 µM (active) and 7.4 µM (active); in [6], 37.4 µM [inconclusive] (active); in [5], 30.3 µM (active) and 14.8 µM (active). Besides, in [2], the compound was called inactive. The Potency result in [3] is “inactive”.
As to `O=c1c(-c2ccc(O)cc2)coc2cc(O)ccc12`, the Potency entry (in experiment [6]; in experiment [5]; with Aromatase (Homo sapiens)) was “inactive” throughout.
Turning to `O=C(c1ccc(O)cc1)c1ccc(O)cc1O`, the Potency result (in [1]; in experiment [7]; in experiment [8]; in [5]; with Aromatase (Homo sapiens)) was “inactive” in each case. For the same compound, in [2], the result was inactive. For the same compound, the Potency in [3] was 11.1 µM [inconclusive] (active) and 21.9 µM [inconclusive] (active); in [4], 5.5 µM (active) and 9.69 µM (active).
Regarding `Oc1c(Cl)cc(Cl)c(Cl)c1Cl`, the Potency in [1] is 47.5 µM (active) and 30.6 µM (active); in experiment [6] it was 34 µM [inconclusive] (active); in experiment [7], 53.8 µM (active); in [8], “inactive and 68.6 µM (active)”. Further, the outcome in [2] was inactive. Moreover, the Potency result (in experiment [3]; in [5]; with Aromatase (Homo sapiens)) was “inactive” throughout.
In the case of `CC1=C(CC(=O)O)c2cc(F)ccc2/C1=C\c1ccc(S(C)=O)cc1` (stereo not drawn), the Potency result (in experiment [1]; in experiment [7]; in [5]; with Aromatase (Homo sapiens)) was “inactive” throughout. In addition, the outcome in experiment [2] was inactive.
Take `COC(=O)Nc1nc2ccc(Sc3ccccc3)cc2[nH]1`: the Potency in [1] is 202 nM (active) and 217 nM (active). Moreover, in [2], the outcome was inactive. Moreover, the Potency entry (in experiment [7]; in experiment [5]; with Aromatase (Homo sapiens)) was “inactive” throughout.
In the case of `O=[N+]([O-])C(CO)(CO)CO`, the Potency result in experiment [1], in experiment [6], in [7], in experiment [3], in experiment [4] and in [8] was “inactive” each time. In addition, the Potency entry (in [5]; in the experiment with Aromatase (Homo sapiens)) was “inactive” in each case. The compound was called inactive in experiment [2].
For `NCCNCCNCCNCCN`, the Potency entry (in experiment [1]; in experiment [7]; in experiment [5]; with Aromatase (Homo sapiens)) was “inactive” each time. For the same compound, the result in experiment [2] was inactive.
As to `CCCCCC/C=C/CCCCCCCC(=O)O`, the Potency result (in [6]; in experiment [7]; in experiment [3]; in experiment [8]; in experiment [5]; with Aromatase (Homo sapiens)) was “inactive” each time. Besides, the Potency in experiment [4] was 30.7 µM (active) and inactive.
`CC1COc2ccccc2N1C(=O)C(Cl)Cl` (stereo not drawn): the Potency in [1] was 8.62 µM (active) and 15.3 µM (active); in experiment [3], 24.5 µM [inconclusive] (active); in experiment [8] it was 30.6 µM (active) and 68.5 µM (active); with Aromatase (Homo sapiens) it was 61 µM (active) and inactive. In experiment [2], the call was inactive. Further, the Potency entry in experiment [6], in [7], in experiment [4] and in [5] was “inactive” in each case.
In the case of `C=C(C)C(=O)OCC(CC)(COC(=O)C(=C)C)COC(=O)C(=C)C`, the Potency entry (in [1]; in experiment [5]; with Aromatase (Homo sapiens)) was “inactive” throughout. Moreover, the compound was classed as inactive in experiment [2].
As for `C[C@@H]1O[C@@H](OC[C@H]2O[C@@H](Oc3c(-c4ccc(O)c(O)c4)oc4cc(O)cc(O)c4c3=O)[C@H](O)[C@@H](O)[C@@H]2O)[C@H](O)[C@H](O)[C@H]1O`, the Potency entry (in experiment [1]; in [7]; in experiment [5]; with Aromatase (Homo sapiens)) was “inactive” each time. The result in [2] was inactive.
On to `O=C(O)c1ccc([N+](=O)[O-])cc1`, for which the Potency result (in [1]; in experiment [7]; in [5]; in the experiment with Aromatase (Homo sapiens)) was “inactive” in each case. For the same compound, the outcome in [2] was inactive.
Take `Cc1cc(Cc2ccc(N)c(C)c2)ccc1N`: the Potency result in experiment [1], in experiment [7] and in [5] was “inactive” in each case. For the same compound, the compound was called inactive in experiment [2].

The values above are taken from PubChem BioAssay (Tox21).
